Hit rate of the full screen: of about 65,000 compounds, about 2,100 (3.2%) showed an effect of 50% or more. The median lay at about -52%. This excerpt belongs to a sample that is enriched for strong results.
Test system: Plasmodium falciparum
Assay: Screen against P. falciparum Asexual Blood Stage (ABS), at 5uM
Type: functional, Dd2
Conditions: tested at 5 uM

Point of comparison: CN1CCCC2(CCN(C(=O)c3ccncc3)C2)C1 (stereo not drawn), INHIBITION -62%. Against it:
- CN(C)CCNC(=O)[C@H]1C[C@H]2CN(c3ncccn3)C[C@H]2N1C — lower, -64.2%
- CN(C)CCNC(=O)C1Cc2nc(-c3ccccc3)sc2N1CC1CC1 (stereo not drawn) — higher, 89.7%
- Cc1csc([C@@H]2C[C@@H]3CCN(Cc4cc(C)on4)C[C@H]3O2)n1 — higher, -19.3%
- CNc1nc(C)cc(NC2CCCN(C3Cc4ccccc4C3)C2)n1 (stereo not drawn) — higher, 89.5%
- CN(C(=O)Cc1ccn(C)c1)C1CCCN(C2Cc3ccccc3C2)C1 (stereo not drawn) — higher, -32.4%
- Cc1cc(N2CCCN3CCC[C@H]3C2)n2nc(C)c(C)c2n1 — higher, 9.89%
- CNc1cc(C)nc(NC2CCCN(C3Cc4ccccc4C3)C2)n1 (stereo not drawn) — higher, 92.8%
- Cc1cc(C)nc(N2CCCC2c2cccnc2)n1 (stereo not drawn) — higher, 0.584%
- Cn1ncc2c1NC(=O)CSC2c1ccc2c(c1)OCO2 (stereo not drawn) — lower, -86%
- c1cc(COC[C@]23COC[C@H]2CN(Cc2ccncc2)C3)ccn1 — lower, -118%
- CN1CCN([C@@H]2CN(C(=O)c3ccnnc3)[C@@H]3CCCO[C@H]23)CC1 — lower, -103%
- Cc1oc(-c2ccco2)nc1CC(=O)N1CCN(CC(C)O)CC1 (stereo not drawn) — lower, -65.7%
- Fc1ccc(Cc2cnc(C3CCCN3)cn2)cc1 (stereo not drawn) — higher, 45.6%
- CN1CCCC1c1cccc(Cc2ccc(F)cc2)n1 (stereo not drawn) — higher, 62.1%
- CN1CCCC1c1ccc(N2CCOCC2)cn1 (stereo not drawn) — lower, -144%
- Cc1nnc([C@H]2C[C@@H]3CCN(Cc4cc(C)on4)C[C@H]3O2)[nH]1 — higher, -33.8%
- CC(C)N1CC[C@@H]2OC[C@H](C(=O)Nc3cccnc3)C[C@@H]2C1 — higher, -33.5%
- CC(C)N1CCC(N(C)c2ccnc(N(C)C)n2)CC1 — higher, 39.1%
- Cc1cc(NC(=O)NC2CCN(C(C)C)CC2)c2ncccc2c1 — higher, 79.7%
- CN(C)Cc1cncc2c1CCN(Cc1ccoc1)C2 — lower, -67.1%
- c1cc2c(cc1C1(CNC3=NCCN3)CCCC1)OCCO2 — higher, 81.1%
- Clc1ccc(C2(CNC3=NCCN3)CCCC2)cc1 — higher, 83.7%
- Fc1ccc(C2(CNC3=NCCN3)CCCC2)cc1 — higher, 83.5%
- Clc1ccc(C2(CNC3=NCCN3)CC2)cc1 — higher, 83.2%
- O=C(NC[C@]12COC[C@H]1CN(Cc1cccnc1)C2)c1ccsc1 — higher, 5.35%
- CNC(=O)C1CCC2(CCNCC2)C1 (stereo not drawn) — lower, -92%
- Cc1ccc(N2C[C@@H]3CN(Cc4ccoc4)CCO[C@@H]3C2)nn1 — higher, -14.1%
- Cc1oncc1C(=O)N[C@@H]1CN(C2CCC2)C[C@@H]2CCCO[C@@H]21 — lower, -114%
- O=C(Cc1c(F)cccc1F)N1CCN(CC(=O)N2CCCC2)CC1 — lower, -130%
- Cc1cc(CN2CC[C@H]3C[C@@H](c4nccs4)O[C@@H]3C2)no1 — lower, -79.5%
- CC(=O)N1CCOCC2(CCCNC2)C1 (stereo not drawn) — lower, -96.3%
- Clc1ccc(C2(CNC3=NCCN3)CCCCC2)cc1 — higher, 90.2%
- CN(C)C(=O)C1CCC2(CCNCC2)C1 (stereo not drawn) — lower, -63%
- CC(C)n1[nH]c(=O)c2c1NC(=O)CSC2c1ccc(OCC(N)=O)cc1 (stereo not drawn) — higher, -43.5%
- CC(C)n1[nH]c(=O)c2c1NC(=O)CSC2c1cccc(OCC(N)=O)c1 (stereo not drawn) — lower, -96.5%
- CC(NCc1ccc(OCC(N)=O)cc1)c1ccc2c(c1)CCCC2 (stereo not drawn) — higher, 73.4%
- O=C(c1cccnc1)N1CCN2C[C@H](Oc3cncnc3)C[C@H]2C1 — lower, -64.5%
- Cc1noc(C)c1CN1CC[C@@H]2O[C@H](COCC3CC3)CC[C@@H]21 — higher, -4.95%
- Cc1ccc(-c2nc(CNC(C)CCO)[nH]c2-c2ccccn2)cc1 (stereo not drawn) — higher, 86%
- c1cc(CN2CC[C@H]3C[C@H](c4nc(C5CC5)cs4)O[C@@H]3C2)ccn1 — higher, -49.9%
- CN(C)c1ncc2c(c1C(=O)O)CCN(Cc1ccco1)C2 — lower, -111%
- CC(=O)N1C[C@H]2CCCC(N3CCN(c4ncccn4)CC3)[C@H]2C1 (stereo partly drawn) — lower, -104%
- c1ccc(NC[C@@H]2CCC[C@@H]3CN(Cc4cc[nH]n4)C[C@@H]32)nc1 — higher, -29.8%
- c1cnc(NC[C@@H]2CCC[C@@H]3CN(Cc4csnn4)C[C@@H]32)nc1 — higher, 47.7%
- c1ccc(NC[C@@H]2CCC[C@@H]3CN(Cc4cccnc4)C[C@@H]32)nc1 — higher, 75%
- c1ccc(NC[C@@H]2CCC[C@@H]3CN(Cc4nccs4)C[C@@H]32)nc1 — higher, 57.1%
- Cn1ccnc1NC[C@@H]1CCC[C@@H]2CN(Cc3cccnc3)C[C@@H]21 — higher, -26.3%
- c1ccc(CN2C[C@@H]3CCCO[C@@H]3[C@H](Nc3ccccn3)C2)nc1 — higher, 18.5%
- c1ccc(NC[C@@H]2CCC[C@@H]3CN(Cc4csnn4)C[C@@H]32)nc1 — higher, 62%
- c1cncc(CN2C[C@H]3CCC[C@@H](CNc4cnccn4)[C@H]3C2)c1 — higher, -3.45%
- c1cnc(NC[C@@H]2CCC[C@@H]3CN(Cc4cc[nH]n4)C[C@@H]32)nc1 — higher, -16.9%
- c1ccc(NC[C@@H]2CCC[C@@H]3CN(c4ncccn4)C[C@@H]32)nc1 — higher, 72.9%
- O=C1N(c2cncnc2)CCC12CCCN(Cc1cccnc1)C2 (stereo not drawn) — lower, -88.1%
- Cc1nn(C)c2ncc(S(=O)(=O)N3CCCN4CCCC4C3)cc12 (stereo not drawn) — higher, -18.1%
- O=C1CSC(c2cccnc2)c2c(n(C3CCOCC3)[nH]c2=O)N1 (stereo not drawn) — lower, -140%
- O=C1CCC2(CCN(Cc3ccc(F)cc3)CC2)N1CCN1CCCC1 — higher, 84.6%
- CC[C@@H]1N(C)CCC[C@]12CCC(=O)N2Cc1ccncc1 — higher, 3.77%
- COCCN1CCCC2(CCC(=O)N2Cc2cccnc2)C1 (stereo not drawn) — lower, -66.3%
- Cc1cnc(N2CCCC3(CCCN3CC(=O)N(C)C)C2)nc1 (stereo not drawn) — lower, -98.2%
- COCCNc1nc2c(c(NCc3cnc(C)c(C)c3)n1)CCNCC2 — lower, -67.4%
- COCCNc1nc2c(c(NCCc3cccs3)n1)CCNCC2 — higher, 81.9%
- COCc1cncc2c1CCN(Cc1cccs1)C2 — higher, -1.55%
- Cn1cc(C2=CCN(CCCC(=O)Nc3ccc(C#N)cc3)CC2)cn1 — lower, -69.1%
- Cc1ccc(CN2CC[C@@H]3[C@@H]2CCN3C(=O)Cc2cccs2)o1 — higher, -34.3%
- CCn1ccnc1CN(C)C1CCCN(CCCc2ccccc2)C1 (stereo not drawn) — higher, 86.8%
- Cc1nc(CC(=O)N(C)C2CCCN(CCc3ccccc3)C2)cs1 (stereo not drawn) — higher, -42.4%
- CCn1ccnc1CN1CCCN(C(=O)Cc2ccccc2C)CC1 — higher, -41.3%
- CCn1ccnc1CN(C)C1CCCN(Cc2ccccc2F)C1 (stereo not drawn) — higher, 70.4%
- CCn1ccnc1CN1CCCN(C(=O)Cc2ccc(F)cc2)CC1 — higher, -4.98%
- Cc1ncc(CN(C)C2CCCN(CCc3ccccc3)C2)n1C (stereo not drawn) — higher, 90%
- CCn1ccnc1CN(C)C1CCCN(CCc2ccccc2)C1 (stereo not drawn) — higher, 77.1%
- CCn1c(C)nnc1CN(C)C1CCN(CCOc2ccccc2)C1 (stereo not drawn) — higher, -23.4%
- COC(=O)N1C[C@@H]2CC[C@H]1CN(Cc1ccncc1)C2 — lower, -81.6%
- c1cncc(O[C@H]2CC[C@H]3[C@H]2OCCN3C2CCCC2)c1 — higher, -36.8%
- O=C(c1ccc(F)c(F)c1)N1C[C@H]2CNC[C@H]2C1 — higher, -51.2%
- Cc1nccn1CCCN1CCCC(c2ccccc2)C1 (stereo not drawn) — higher, 77.8%
- Cc1ccc(O[C@@H]2C[C@H]3CN(c4ncc(F)cn4)CCN3C2)cc1 — lower, -98.8%
- c1cncc(OC[C@@]23CCC[C@@H]2CN(CC2CCOCC2)C3)c1 — higher, 39%
- COCC1CC2(CCN(Cc3ccccn3)CC2)CN1C(C)C (stereo not drawn) — higher, 9.58%
- CCN1CC(c2ccccc2)CC2(CCN(Cc3ncc[nH]3)CC2)C1 (stereo not drawn) — higher, 88.1%
- c1ccc(C2CN(C3CC3)CC3(CCN(Cc4cscn4)CC3)C2)cc1 (stereo not drawn) — higher, 80.4%
- CN1CC(c2ccccc2)CC2(CCN(Cc3ncc[nH]3)CC2)C1 (stereo not drawn) — higher, 82.5%
- Cc1cc(NC2CC3(CCN(Cc4cscn4)C3)C2)ncn1 (stereo not drawn) — higher, 19.4%
- O=C1NCC[C@]12CN(Cc1ccncc1)C[C@H]2c1ccccc1 — lower, -70.3%
- COCC1CC2(CCN(CC3CC3)CC2)CN1Cc1ccccn1 (stereo not drawn) — higher, 42.4%
- c1cc(NC2CC3(CCN(Cc4cscn4)C3)C2)ncn1 (stereo not drawn) — higher, -13.3%
- c1cc(NC2CC3(CCN(Cc4cc[nH]n4)C3)C2)ncn1 (stereo not drawn) — lower, -152%
- Cc1ncsc1CN1CCO[C@H]2[C@H](Oc3ccccn3)CC[C@@H]21 — higher, -24.4%
- CCC12CN3CC(CC)(CN(C1)C3c1[nH]c(=O)[nH]c(=O)c1C)C2=O (stereo not drawn) — lower, -87.1%
- CCOC(=O)[C@@H]1[C@@H](c2ccccc2)CN2CCN(C(=O)C3CC3)C[C@H]12 — lower, -91.7%
- c1cc(CN2CCO[C@@H]3CNC[C@@H]32)co1 — higher, -38.2%
- CCOc1c(Br)cc(C2c3c(n[nH]c3C)N=C3COC(=O)C32)cc1OC (stereo not drawn) — higher, 81.1%
- COc1cc(C2SCC(=O)Nc3n[nH]cc32)cc(OC)c1O (stereo not drawn) — higher, -36%
- COc1cc(C2c3c(n[nH]c3C)N=C3COC(=O)C32)cc(Br)c1O (stereo not drawn) — higher, 91%
- c1ccc(CN2CCO[C@H]3[C@H](OCCN4CCCC4)CC[C@@H]32)nc1 — higher, 30%
- CN1CCN(C[C@H]2CN3CC[C@H]2C[C@@H]3CNC(=O)c2ccco2)CC1 — higher, -59.7%
- O=C1CO[C@@H]2CN(Cc3ccncc3)C[C@H]2N1Cc1ccncc1 — higher, -52.2%

— ChEMBL document CHEMBL4513216, “Probing the Open Global Health Chemical Diversity Library for Multistage-Active Starting Points for Next-Generation Antimalarials” (ACS Infect Dis, 2020)
